Each structure is given as a SMILES string. Inconclusive results are not listed. Where a call stands in place of a potency, no number is given. A number with no mark means an inactive call. The source made the active and inactive calls. Calls come from the whole dose curve; as a rule, active = well fitted cell-killing curve with a large enough effect; inconclusive = small, poorly fitted or top-dose-only effect, or effect the other way; inactive = flat fitted curve, though single readings scatter. Where a SMILES comes first, the peptide text is derived from it. The star is where a group is joined. βNA = c1ccc2cc(N*)ccc2c1; Cbz = O=C(OCc1ccccc1)*

This assay has as its system Hek293T. The assay is described as follows: Primary qHTS to identify gynecologic anti-cancer compounds using libraries of approved drugs and bioactive compounds (AID 1345084). Note: nearly all actives have a fitted effect of over 55% in size. The conditions noted are these: Gynecologic cancer cell panel viability, ATPlite luminescence, 48 h, control line for the selectivity index; series mostly up to 57.5 µM. The procedure, abridged: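 Cells, 1,000 per well, plated 16 h, then exposed 48 h at 37 C to compounds. Viability by ATPlite luminescence after 15 min at room temperature.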
In general terms: qHTS replaces the single test concentration by a dilution series.
For `C/C(=C\CCC1(C)C2CC3C(C2)C31C)C(=O)O` (centres undefined), the Potency result was “inactive”.

`CCCC1=CC2=C(CO1)C(=O)C(C)(O)C(OC(=O)c1c(C)cc(OC)cc1O)C2` (centres undefined): the Potency result is “inactive”.

Consider `COc1cnc(-n2cnc(C)n2)c2[nH]cc(C(=O)C(=O)N3CCN(C(=O)c4ccccc4)CC3)c12`, for which the Potency result was “inactive”.

Turning to `CCCC/C=C\CCCCCc1cc(=O)c2ccccc2n1C`, the Potency entry was “inactive”.

Consider `CCN1CCN(C(=O)N[C@@H](C(=O)N[C@@H]2C(=O)N3[C@@H]2SC(C)(C)[C@@H]3C(=O)O)c2ccccc2)C(=O)C1=O`, for which the Potency result is “inactive”.

As to `C[C@@H]1O[C@@H](O[C@@H]2[C@@H](O)[C@H](O[C@H]3[C@H](O[C@H]4CC[C@@]5(C)C(CC[C@]6(C)C5CC=C5[C@@H]7CC(C)(C)CC[C@]7(C(=O)O[C@@H]7O[C@H](CO)[C@@H](O)[C@H](O)[C@H]7O)CC[C@]56C)C4(C)C)O[C@H](C(=O)O)[C@@H](O)[C@@H]3O)OC[C@H]2O)[C@H](O)[C@H](O)[C@H]1O` (some centres undefined), the activity change, negative = cytotoxicity was -0.983% [at 11.6 µM].

For the compound `COC(=O)C1=COC(O[C@@H]2O[C@H](CO)[C@@H](O)[C@H](O)[C@H]2O)/C(=C\COC(=O)/C=C/c2ccccc2)C1CC(=O)OCCc1ccc(O)cc1` (some centres undefined), the Potency result was “inactive”.

`C=CC(C)(O)CC/C=C(\C)C1CC=C(C)C(=O)O1` (centres undefined): the Potency result is “inactive”.

With `COc1cc(/C=C/C(=O)OC[C@H]2O[C@@H](OC3CC(C)=C(C(=O)O)C(C)(C)C3)[C@H](O)[C@@H](O)[C@@H]2O)cc(OC)c1O` (some centres undefined), the Potency result is “inactive”.

Turning to `CC1(C)C[C@H](O)C[C@@]2(C)[C@H]1[C@H](O)C=C1COC(=O)[C@@]12O`, the Potency result was “inactive”.

`O=C(O)Cc1cn([C@@H]2O[C@H](CO)[C@@H](O)[C@H](O)[C@H]2O[C@@H]2O[C@H](CO)[C@@H](O)[C@H](O)[C@H]2O)c2ccccc12`: the Potency entry is “inactive”.

With `C=C1CC[C@@]2(OC1)O[C@H]1CC3[C@@H]4CC=C5C[C@@H](O)C[C@@H](O[C@@H]6OC[C@H](O)[C@H](O)[C@H]6O[C@@H]6O[C@@H](C)[C@H](O)[C@@H](O)[C@H]6O)[C@]5(C)C4CC[C@]3(C)[C@H]1[C@@H]2C` (some centres undefined), the Potency entry was “inactive”.

Consider `CC(C)CC(NC(=O)OCc1ccccc1)C(=O)NC(CC(C)C)C(=O)NC(CCC(=O)O)C(=O)Nc1ccc2ccccc2c1` (stereo not drawn) (Cbz-Leu-Leu-Glu-βNA; configuration not given here), for which the Potency result was “inactive”.

On to `OC[C@@]1(O)CO[C@H](OC[C@H]2O[C@@H](OC(CCCCc3ccc(O)cc3)CCc3ccc(O)cc3)[C@H](O)[C@@H](O)[C@@H]2O)[C@@H]1O` (some centres undefined), for which the Potency result was “inactive”.

Turning to `Nc1ccc(-n2nc(C(F)(F)F)cc2C(F)(F)F)cc1`, the Potency entry was “inactive”.

With `C/C(=C\C(=O)C[C@@]12C(=O)O[C@]3(C)CC[C@H]1C[C@H]23)C(N)=O`, the Potency result is “inactive”.

Take `Nc1ncnc2c1C(=O)N(c1ccc(C3CCC(CC(=O)O)CC3)cc1)CCO2` (centres undefined): the Potency result is “inactive”.

Take `COC1OC(=O)C2=C1C1(C)CCCC(C)(C)C1CC2O` (centres undefined): the Potency entry is “inactive”.

Consider `C=C(CC/C=C(\C)C(=O)O)C1(O)CC=C(C)CC1` (centres undefined), for which the Potency entry was “inactive”.

For the compound `CC(C)Oc1ccc(-c2nc(-c3cccc4c3CCC4NCCC(=O)O)no2)cc1C#N` (centres undefined), the Potency result is “inactive”.

For `C=C1CC[C@@]2(OC1)O[C@H]1CC3[C@@H]4CC=C5C[C@H](O[C@H]6OC[C@@H](O)C(O)[C@@H]6O[C@@H]6O[C@@H](C)[C@H](O)[C@@H](O[C@@H]7O[C@H](CO)[C@@H](O)[C@H](O)[C@H]7O)[C@H]6O)C[C@@H](O)[C@]5(C)C4CC[C@]3(C)[C@H]1[C@@H]2C` (some centres undefined), the activity change, negative = cytotoxicity is 9.36% [at 11.6 µM].

In the case of `CC(C)c1cc2c(c(O)c1O)[C@@]13CCCC(C)(C)C1[C@@H](O)[C@@H]2OC3=O` (some centres undefined), the Potency result is “inactive”.

For the compound `COc1cccc(C)c1C(=O)O[C@@H]1C[C@H](O[C@H]2[C@H](O)C[C@H](O[C@@H]3CCC[C@H]4[C@H]3C=C[C@@H]3CCCC/C=C/[C@H]5C=C(C(=O)O)[C@@H](C)C[C@@]56OC(=O)C(=C6O)OC(=O)[C@@]34C)O[C@@H]2C)O[C@H](C)[C@H]1O`, the activity change, negative = cytotoxicity is 3.45% [at 11.6 µM].

With `CC(=O)OC1C(CO)OC(O[C@H]2[C@H](OC(=O)[C@]34CCC(C)(C)C[C@H]3C3=CCC5[C@@]6(C)CC[C@H](O[C@@H]7O[C@H](C(=O)O)[C@@H](O)[C@H](O[C@@H]8OC[C@@H](O)[C@H](O)[C@H]8O)[C@H]7O[C@@H]7O[C@H](CO)[C@H](O)[C@H](O)[C@H]7O)[C@@](C)(C=O)C6CC[C@@]5(C)[C@]3(C)C[C@H]4O)O[C@H](C)[C@H](OC3OC(C)C(OC4OCC(O)C(O)C4O)C(O)C3O)[C@@H]2O)C(O)C1O` (some centres undefined), the activity change, negative = cytotoxicity was 1.03% [at 6.55 µM].

In the case of `CC(C)=CCC/C(C)=C/CO[C@@H]1O[C@H](CO[C@@H]2O[C@@H](CO)[C@H](O)[C@H]2O)[C@@H](O)[C@H](O)[C@H]1O`, the Potency result was “inactive”.

Turning to `O=C(c1ccc(Cl)c([N+](=O)[O-])c1)N1CCN(c2ccccc2F)CC1`, the Potency entry is “inactive”.

For `COc1cc(O)c2c(c1Cl)CC(C)OC2=O` (centres undefined), the Potency entry was “inactive”.

In the case of `CCCCNc1nc(N)c2[nH]c(=O)n(Cc3ccc(OCCN(C)C)nc3)c2n1`, the Potency result was “inactive”.

Regarding `CC(O)C(=O)/C=C/C=C/C(=O)OC1C=C2COC(=O)C2(O)C2(C)CCCC(C)(C)C12` (centres undefined), the Potency entry is “inactive”.

As to `CC1(C)CC[C@]2(C(=O)O)CC[C@]3(C)C(=CCC4[C@@]5(C)CC[C@H](O[C@@H]6O[C@H](C(=O)O)[C@@H](O)[C@H](O[C@@H]7O[C@H](CO)[C@H](O)[C@H](O)[C@H]7O)[C@H]6O[C@@H]6O[C@H](CO)[C@@H](O)[C@H](O)[C@H]6O)C(C)(C)C5CC[C@]43C)[C@@H]2C1` (some centres undefined), the activity change, negative = cytotoxicity is -0.735% [at 6.55 µM].

Turning to `CC(=O)OC(C)(C)/C=C/C(=O)[C@](C)(O)C1[C@H](O)C[C@@]2(C)[C@@H]3CC=C4[C@@H](C[C@H](O[C@@H]5O[C@H](CO)[C@@H](O)[C@H](O)[C@H]5O)C(=O)C4(C)C)[C@]3(C)C(=O)C[C@]12C` (some centres undefined), the Potency entry is “inactive”.

For `CC1=CC(=O)CC(C)(C)[C@@]1(O)/C=C/C(C)O[C@@H]1O[C@H](CO)[C@@H](O)[C@H](O)[C@H]1O` (some centres undefined), the Potency result is “inactive”.

As to `CC(C)C1NC(=O)C(CC2(O)c3ccccc3N3C(=O)C(Cc4ccccc4)NC32)NC1=O` (centres undefined), the Potency result was “inactive”.

Turning to `OC[C@@]1(O)CO[C@H](OC[C@H]2O[C@@H](OC(CCCCc3ccc(O)cc3)CCc3ccc(O)cc3)[C@H](O[C@H]3OC[C@](O)(CO)[C@H]3O)[C@@H](O)[C@@H]2O)[C@@H]1O` (some centres undefined), the Potency result was “inactive”.

In the case of `COC(=O)c1c(CC=C(C)C)c(OC2OC(CO)C(O)C(O)C2O)c2ccccc2c1OC1OC(CO)C(O)C(O)C1O` (centres undefined), the Potency entry is “inactive”.

`C[C@]1(O)CC[C@@H]2C(C(=O)O)=CO[C@@H](O[C@@H]3O[C@H](COC(=O)/C=C/c4ccc(O)c(O)c4)[C@@H](O)[C@H](O)[C@H]3O)[C@@H]21`: the Potency result was “inactive”.

In the case of `CC(C)(O)C1CC=C(C(=O)OC[C@H]2O[C@@H](Oc3cc(C(=O)O)cc(O)c3O)[C@H](O)[C@@H](O)[C@@H]2O)CC1` (some centres undefined), the Potency entry was “inactive”.

Take `COc1cc2c(cc1O)CC(O)(CO)C(CO)C2c1ccc(OC2OC(CO)C(O)C(O)C2O)c(OC)c1` (centres undefined): the Potency result was “inactive”.

As to `O=C(O)CC/C=C\C[C@H]1CO[C@@H](c2ccccc2Cl)O[C@H]1c1ccccc1O`, the Potency result was “inactive”.
